The whole screen tested about 220,000 compounds, of which about 2,000 (0.91%) were called active. Another 2% or so got no clear call; they are omitted. Only a sample is shown. Entries with a potency or affinity are not part of this list. Values without a mark were called inactive. Cut-off read from the data, not from the text of the source: inconclusive = inhibition above about 80% without an active follow-up result; inactive = below that; test concentration not stated here.
assay: M. tuberculosis H37Rv growth inhibitors, H37Rv strain (AID 1626); settings: stronger effect = higher value, concentration not given here;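 note: bacteria incubated seven days before Alamar blue readout; 0% = bacteria only wells and 100% = bacteria with antibiotic wells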

Row | Compound | inhibition
1 | Cc1ccc(CNC(=O)c2ccc(Br)o2)cc1 | 6.85%
2 | Cc1ccccc1NC(=O)c1ccc([N+](=O)[O-])o1 | -5.26%
3 | Cc1cccc(NC(=O)COC(=O)c2ccc([N+](=O)[O-])o2)c1C | -1.87%
4 | O=C(NCc1cccnc1)c1ccc([N+](=O)[O-])o1 | 9.87%
5 | O=C(Nc1ccc2oc(-c3cccnc3)nc2c1)c1ccc(Br)o1 | -4.68%
6 | O=C(Nc1cccc(NC(=O)c2cccs2)c1)c1ccco1 | -1.16%
7 | COc1cc(NC(=O)c2ccc([N+](=O)[O-])o2)ccc1NC(=O)c1cccs1 | 11.9%
8 | O=C(Nc1ccc2oc(-c3cccnc3)nc2c1)c1ccco1 | -0.84%
9 | O=C(NCCCN1CCOCC1)C(C(=O)NCCCN1CCOCC1)c1ncc(C(F)(F)F)cc1Cl | -6.54%
10 | O=C1CC(C(=O)O)S/C(=N\N=C\c2ccc(Br)cc2)N1 (stereo unspecified) | -6.35%
11 | COc1cccc(OC)c1C(=O)NNC(=O)c1ccc(F)cc1 | -2.49%
12 | COc1ccccc1CN1C[C@@H]2C[C@@H](c3cccc(C)c3)N3CCC[C@@]23C1=O | 4.89%
13 | CCN(CC)S(=O)(=O)c1ccc(N/N=C(\C)c2ccc3c(c2)OCO3)c([N+](=O)[O-])c1 | 2.18%
14 | NC(=O)N/N=C/c1coc2ccc(O)cc2c1=O | -3.42%
15 | O=C(Nc1ncccn1)c1ccc([N+](=O)[O-])o1 | 0.82%
16 | Cc1cc(C)nc(NC(=O)c2ccc([N+](=O)[O-])o2)n1 | -5.31%
17 | Cc1cccnc1NC(=O)c1ccc([N+](=O)[O-])o1 | 2.32%
18 | Cc1ccnc(NC(=O)c2ccc([N+](=O)[O-])o2)c1 | 5.02%
19 | NS(=O)(=O)c1ccc(O)c(NC(=O)c2ccc([N+](=O)[O-])o2)c1 | -1.93%
20 | Cc1cccc(NC(=O)c2ccc([N+](=O)[O-])o2)n1 | 3.18%
21 | C=CCNC(=O)c1ccc2c(c1)S(=O)(=O)c1ccccc1C2=O | -9.32%
22 | COc1cc(C(=O)N2CCN(c3ccccc3)CC2)c([N+](=O)[O-])cc1OC | 3.88%
23 | CN(C)c1ccc(CC(=O)c2nc3ccccc3s2)cc1 | -5.99%
24 | CCCSc1nnc(NC(=O)Nc2ccc(F)cc2)s1 | 17%

Row | Compound | inhibition
25 | O=C(NCC1CCCN(Cc2cccc(C(F)(F)F)c2)C1)c1ccc(F)cc1 (stereo unspecified) | -2.43%
26 | Cn1cc(/C=C(\C#N)C(=O)Nc2ncc(Cc3ccc(Cl)cc3)s2)c2ccccc21 | 1.97%
27 | Cn1cc(/C=C(\C#N)C(=O)Nc2ncc(Cc3cccc(Cl)c3)s2)c2ccccc21 | 4.07%
28 | COC(C/C=C/[C@H](O)[C@H](C)OCc1ccccc1)OC | -0.67%
29 | O=[N+]([O-])c1ccc(N=Nc2ccc(O)cc2O)cc1 | 5.58%
30 | O=c1[nH]c(O)c(N=Nc2ccc([N+](=O)[O-])cc2)c(=O)[nH]1 | -0.55%
31 | COC(=O)CCC(=O)N1CCc2cc(S(=O)(=O)N3CCN(c4ccccc4Cl)CC3)ccc21 | 3.32%
32 | CN(C)c1ccc(C(=S)N2CCCCC2)cc1Br | 6.15%
33 | Cc1ccc(CN=c2c([N+](=O)[O-])nn(-c3cccc(C)c3)n2O)cc1 | -1.44%
34 | Cc1cccc(N=c2c([N+](=O)[O-])nn(-c3ccc(Cl)cc3)n2O)c1 | 36.6%
35 | Cc1cc(C)cc(N=c2c([N+](=O)[O-])nn(-c3ccc(Cl)cc3)n2O)c1 | 48.3%
36 | O=[N+]([O-])c1nn(-c2cccc(Cl)c2)n(O)c1=NCc1cccnc1 | 6.16%
37 | O=C(CCC1CCCN(Cc2ccc3c(c2)OCCO3)C1)NCc1ccccc1F (stereo unspecified) | -11.3%
38 | CCCNC(=O)NC(=O)CSc1ccc2c(c1)OCCO2 | 5.15%
39 | O=C(C1CCN(c2nnc(-n3cccc3)s2)CC1)N1CCOCC1 | 0.74%
40 | O=C(NCCCN1CCc2ccccc2C1)C1CCN(c2nnc(-n3cccc3)s2)CC1 | -4.77%
41 | O=C(Nc1cc(C(F)(F)F)ccc1Cl)C1CCN(c2nnc(-n3cccc3)s2)CC1 | -3.21%
42 | O=C(C1CCCN(c2nnc(-n3cccc3)s2)C1)N1CCN(c2ccccc2)CC1 (stereo unspecified) | 63.1%
43 | COc1ccc(CN2C(=O)NC(=O)/C(=C\c3ccco3)C2=O)cc1 | -5.87%
44 | O=C(O)c1cc([N+](=O)[O-])cc2c1nnn2O | -1.94%
45 | COc1cc(C(=O)Nc2ccc3c(c2)OCCO3)ccc1OC(C)C | -2.6%
46 | CCOC(=O)c1ccc(NC(=O)Nc2ccc(OC)c(OC)c2)cc1 | -4.38%
47 | COc1ccc(N/C=C/C(=O)c2ccc(OC)c(OC)c2)cc1 | 47%
48 | COc1cccc(Oc2ccc(N/C=C/C(=O)C(C)(C)C)cc2)c1 | 1.22%

Row | Compound | inhibition
49 | CCOC(=O)c1ccc(N/C=C\C(=O)c2cccc(OC)c2)cc1 | 94.8%
50 | COc1ccccc1Oc1ccc(N/C=C/C(=O)C(C)(C)C)cc1 | -4.81%
51 | CCOc1ccccc1N/C=C/C(=O)C(C)(C)C | 4.06%
52 | Cc1ccc(N/C=C/C(=O)C(C)(C)C)c(O)c1 | -0.76%
53 | COc1ccccc1N(C(=O)c1snc(C(N)=O)c1N)C(C(=O)NCCC(C)C)c1ccco1 (stereo unspecified) | -1.7%
54 | COc1ccc(C(=O)NC(=O)Nc2ncccc2C)cc1 | -9.06%
55 | O=C(N/N=C1\C(=O)c2cccc3cccc1c23)c1ccc(O)cc1 | 20.7%
56 | N#C/C(=C\c1c(Cl)cccc1Cl)c1nn(-c2ccccc2)c(-n2cccc2)c1C#N | -1.88%
57 | O=S(=O)(NCc1cccnc1)c1ccc(Cl)c(Cl)c1 | -0.1%
58 | CCOC(=O)c1c(-c2ccccc2)csc1NC(=O)CSc1nncs1 | 4.86%
59 | CCN(CC)C(=O)C(=O)c1cccn1-c1cccc(Cl)c1C#N | -4.03%
60 | CC(=O)c1c(C)[nH]c(C(=O)NCCc2cccc(C)c2)c1C | 3.77%
61 | CCn1c(COc2ccccc2)nc2ccccc21 | -0.43%
62 | O=C(Cc1csc(-c2ccccc2)n1)NCc1cccs1 | 2.64%
63 | COc1ccccc1C(=O)OCc1c(F)cccc1Cl | -0.9%
64 | CCOC(=O)c1ccc(N/C=C/C(=O)c2ccco2)cc1 | 76.7%
65 | COc1ccc(C(=O)/C=C/Nc2ccc(NC(C)=O)cc2)cc1OC | 0.63%
66 | CCOC(=O)c1ccc(N/C=C/C(=O)c2ccc(OC)cc2)cc1 | 77.2%
67 | COC(=O)c1ccc(N/C=C/C(=O)c2ccc(OC)c(OC)c2)cc1 | 36.6%
68 | O=C(Nc1ccc(F)cc1F)c1cccnc1 | -2.1%
69 | O=C(NCCCCNC(=O)c1ccc(Br)s1)c1ccc(Br)s1 | -1.39%
70 | CCOc1ccc(NC(=O)c2ccccc2OCC(=O)c2ccccc2)cc1 | 4%
71 | COc1ccccc1-c1nnc(SCC(=O)N2CCOCC2)n1-c1ccccc1 | 1.2%
72 | COCCn1c(C)cc(C(=O)CSc2nc(C)nc3sc4c(c23)CCC4)c1C | -2.28%

Row | Compound | inhibition
73 | O=C(NCC(=O)N1CCC(N2CCCCC2)CC1)C1CCCCC1 | -10.3%
74 | CC(C)(C)c1nnc2sc(SCC(=O)N3CCc4ccccc43)nn2c1=O | 1.69%
75 | CCS(=O)(=O)N1CCN(C2Cc3ccccc3C2)CC1 | -4.5%
76 | O=C(COC(=O)CCCOc1ccc(Cl)cc1Cl)Nc1cccc(Cl)c1 | 6.33%
77 | COc1ccc(NC(=O)COC(=O)CCCOc2ccc(Cl)cc2Cl)cc1 | 12.7%
78 | COc1ccc(NC(=O)COC(=O)/C=C/C(=O)OCC(=O)Nc2ccc(OC)c(Cl)c2)cc1Cl | -1.96%
79 | COC(=O)CCC(=O)Nc1ccc(Cl)c(Cl)c1 | -2.69%
80 | O=C(O)CCCC(=O)Nc1ccc(Cl)c(Cl)c1 | -7.53%
81 | CCOC(=O)/C=C/C(=O)OCC(=O)Nc1ccc(OC)c(Cl)c1 | 3.02%
82 | Cc1cc(Cl)ccc1OCCCC(=O)NN | -1.79%
83 | Cc1cc(Cl)ccc1OCCCC(N)=O | -0.81%
84 | COc1ccc(CNC(=O)CS(=O)Cc2nc(-c3ccccc3C)oc2C)cc1 (stereo unspecified) | 7.5%
85 | COc1ccc(/C=N/NC(=O)c2ccc(CN3c4cccc5cccc(c45)S3(=O)=O)cc2)cc1 | 0.99%
86 | CCOC(=O)c1sc(NC(=O)CCCCl)nc1C | 6.92%
87 | CC(C)Cn1c(N)c(C(=O)COC(=O)C2CCCCC2)c(=O)n(C)c1=O | -2.8%
88 | Cc1cc(NC(=O)COC(=O)c2ccc(S(=O)(=O)N3CCCC3)cc2)no1 | 5.16%
89 | CN(c1ccccc1C(=O)NC1CC2CCC1C2)S(=O)(=O)c1ccccc1 (stereo unspecified) | 5.72%
90 | CC1CCCC/C1=N\NC(=S)Nc1cccnc1 (stereo unspecified) | -2.62%
91 | COc1ccccc1CNC(=O)CN(C)CC(=O)Nc1cccc(F)c1 | -0.48%
92 | COc1ccc(NC(=O)CN(C)CC(=O)Nc2ccccc2SC)cc1Cl | -0.42%
93 | CCCCOc1ccc(C(C)NC(=O)C2CCCN(S(=O)(=O)CC)C2)cc1 (stereo unspecified) | -2.95%
94 | CCC(=NCCO)c1c(O)n(C2CCCCC2)c(=O)[nH]c1=O | 3.46%
95 | CCOC(=O)c1cnc2ccc(C)cc2c1Nc1ccc(N2CCOCC2)cc1 | 0.42%
96 | CCOC(=O)c1cnc2ccc(C(=O)OC)cc2c1Nc1ccc(C(=O)O)cc1 | -2.69%

— PubChem BioAssay AID1626 (SRMLSC, 2009)
